Eight compounds from PubChem BioAssay (NCI) can be followed below.

About 83,000 compounds went through this panel and 20% of them were active in at least one assay; those are over-represented in the sample as a whole.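 Note: values are percent growth. 100 is the growth of untreated cells, values between 100 and 0 indicate rising inhibition; between -100 and 0 indicates cell death.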 A number with no mark means an inactive call. Calls of active or inactive are those of the source. The calls were made as follows: active = growth percent below 10; inactive = the rest.

Test systems include HCT-15 colon; SNB-75 CNS; SNB-19 CNS; U251 CNS; PC-3 prostate; SK-MEL-5 melanoma; UACC-62 melanoma; LOX IMVI melanoma; SK-MEL-28 melanoma; SK-MEL-2 melanoma; EKVX NSCLC; SN12C renal; UO-31 renal; TK-10 renal; ACHN renal; CAKI-1 renal; CCRF-CEM leukemia; MOLT-4 leukemia.
Holding throughout (experiment): NCI-60 one-dose screen, 48 h (100 = growth as untreated, 0 = no growth, -100 = all killed)
Details in all cases: 10 µM unless noted

With `Cc1ccccc1NS(=O)(=O)c1cccc(C(=O)Nc2ccc(Br)cc2)c1`, the growth in the test on HCT-15 colon was 37.3% [25 µM]; in the test with SNB-75 CNS it was 53.7% [25 µM]; with SNB-19 CNS, 42.9% [25 µM]; with U251 CNS, 53% [25 µM]; in the test with PC-3 prostate, 27.3% [25 µM]; in the test with SK-MEL-5 melanoma, -38.9% [25 µM] (active). Also, the growth with UACC-62 melanoma is 25.9% [25 µM]; in the test with LOX IMVI melanoma it was 39.2% [25 µM]; in the test on SK-MEL-28 melanoma it was 60% [25 µM]; with SK-MEL-2 melanoma, 42.9% [25 µM]; in the test on EKVX NSCLC, 16.6% [25 µM]; with SN12C renal, 42.9% [25 µM]. The growth is 22.8% [25 µM] in the test with UO-31 renal; 55.9% [25 µM] in the test on TK-10 renal; 47% [25 µM] in the test on ACHN renal; 26.2% [25 µM] in the test on CAKI-1 renal; 42.4% [25 µM] in the test with CCRF-CEM leukemia; 26.9% [25 µM] in the test with MOLT-4 leukemia.
As for `COc1ccc(C/C(=C(\C)c2ccc(OCCN3CCCC3)cc2)c2ccc(OCCN3CCCC3)cc2)cc1`, the growth in the test with HCT-15 colon was 11.9%; in the test with SNB-75 CNS, 83.2%; in the test with SNB-19 CNS, 72.6%; with U251 CNS it was -39.7% (active); in the test with PC-3 prostate, 50.9%; in the test with SK-MEL-5 melanoma it was -48.8% (active). For the same compound, the growth was -55.6% (active) in the test with UACC-62 melanoma; -92.5% (active) in the test with LOX IMVI melanoma; -86.9% (active) in the test with SK-MEL-28 melanoma; 102% in the test with SK-MEL-2 melanoma; 81.3% with EKVX NSCLC; 73.8% in the test on SN12C renal. Further, the growth was 53.4% in the test on UO-31 renal; 87.3% in the test with TK-10 renal; 54.1% with ACHN renal; 80.7% with CAKI-1 renal; 0.621% (active) in the test with CCRF-CEM leukemia; -17.5% (active) in the test with MOLT-4 leukemia.
For `CN1CCC(=C(c2ccccc2)c2ccccc2)C(c2ccccc2)C1` (stereo not given), the growth in the test on HCT-15 colon is 82.5%; in the test on SNB-75 CNS, 88%; in the test with SNB-19 CNS it was 95.5%; in the test with U251 CNS it was 93.3%; with PC-3 prostate, 93.6%; in the test on SK-MEL-5 melanoma, 101%. Further, the growth is 97.1% with UACC-62 melanoma; 86% in the test with LOX IMVI melanoma; 102% in the test with SK-MEL-2 melanoma; 89% with EKVX NSCLC; 99.4% in the test on SN12C renal; 84.9% in the test with UO-31 renal. Further, the growth was 96.2% in the test on TK-10 renal; 93.1% with ACHN renal; 66.4% with CAKI-1 renal; 105% in the test with CCRF-CEM leukemia; 92.1% with MOLT-4 leukemia.
As for `O=C(N/N=C/c1ccc(Oc2ccccc2)cc1)c1cnn2c1NC(c1ccccc1)C2` (stereo not given), the growth in the test with HCT-15 colon was 33.9%; in the test on SNB-75 CNS, 76.8%; in the test with SNB-19 CNS, 61%; with U251 CNS, 48.1%; in the test on PC-3 prostate, 46.7%; in the test on SK-MEL-5 melanoma it was 41.5%. The growth is 6.85% (active) in the test with UACC-62 melanoma; 57.2% in the test on LOX IMVI melanoma; 56.2% with SK-MEL-28 melanoma; 4.54% (active) in the test with SK-MEL-2 melanoma; 77.6% in the test with EKVX NSCLC; 71.8% with SN12C renal. The growth in the test with TK-10 renal was 66.8%; with ACHN renal, 35.2%; in the test on CAKI-1 renal, 33.6%; in the test on CCRF-CEM leukemia it was 67.5%; in the test on MOLT-4 leukemia, 75.1%.
In the case of `O=[N+]([O-])CC(c1ccccc1)c1c[nH]c2ccccc12` (stereo not given), the growth in the test on HCT-15 colon was 26.5%; with SNB-19 CNS, 58%; in the test on U251 CNS, 35.7%; in the test with PC-3 prostate, 86.1%; with SK-MEL-5 melanoma, 50.9%; in the test with UACC-62 melanoma, 35%. The growth in the test on LOX IMVI melanoma is 45.5%; with SK-MEL-28 melanoma, 59.9%; in the test on SK-MEL-2 melanoma, 22.8%; in the test on EKVX NSCLC, 67%; in the test on SN12C renal, 52.8%; in the test on UO-31 renal, 67.3%. For the same compound, the growth in the test with TK-10 renal is 69.7%; in the test with ACHN renal, 71.1%; in the test on CAKI-1 renal it was 42%; with CCRF-CEM leukemia it was 46.9%; in the test with MOLT-4 leukemia, 27.4%.
Regarding `CC1(C)CC(=O)C2=C(C1)N(c1ccc(F)cc1F)C(N)=C(C#N)C2c1cc(Br)ccc1F` (stereo not given), the growth is 93.8% with HCT-15 colon; 67.1% in the test with SNB-75 CNS; 85.8% with SNB-19 CNS; 94.8% with U251 CNS; 76.8% with PC-3 prostate; 93% in the test on SK-MEL-5 melanoma. The growth is 91.1% with UACC-62 melanoma; 57.5% with LOX IMVI melanoma; 109% in the test on SK-MEL-28 melanoma; 94% with SK-MEL-2 melanoma; 94.8% in the test with EKVX NSCLC; 96.6% with SN12C renal. The growth was 81.3% in the test with UO-31 renal; 104% in the test with TK-10 renal; 94.9% in the test on ACHN renal; 92.4% in the test with CAKI-1 renal; 91.8% in the test on CCRF-CEM leukemia; 88.9% in the test on MOLT-4 leukemia.
As for `CCCCCN1C=C/C(=C\C(=O)N(C)c2ccc(OC(F)(F)F)cc2)c2ccccc21`, the growth with HCT-15 colon was 99.8%; in the test with SNB-75 CNS it was 104%; in the test with SNB-19 CNS, 96.9%; in the test with U251 CNS, 95.4%; in the test on PC-3 prostate it was 93.7%; with SK-MEL-5 melanoma it was 96.5%. Also, the growth in the test on UACC-62 melanoma was 89.3%; in the test with LOX IMVI melanoma it was 101%; in the test with SK-MEL-28 melanoma it was 109%; in the test on SK-MEL-2 melanoma, 101%; in the test with EKVX NSCLC, 87.2%; in the test with SN12C renal, 96%. Further, the growth with UO-31 renal was 77.4%; in the test with TK-10 renal it was 105%; with ACHN renal, 108%; in the test on CAKI-1 renal it was 89.4%; with CCRF-CEM leukemia, 104%; with MOLT-4 leukemia it was 95.8%.
Turning to `COc1cc2nc(-c3ccc(Cl)cc3)cc(OCCCN3CCOCC3)c2cc1OC`, the growth was 19.2% with HCT-15 colon; 73.5% in the test on SNB-19 CNS; 47.3% with U251 CNS; 54% in the test on PC-3 prostate; -52.6% (active) in the test with SK-MEL-5 melanoma; -20.9% (active) with UACC-62 melanoma. Moreover, the growth in the test with LOX IMVI melanoma was -56% (active); in the test with SK-MEL-28 melanoma, 60.1%; with SK-MEL-2 melanoma, 73.1%; in the test on EKVX NSCLC, 55.7%; in the test with SN12C renal, 38.4%; with UO-31 renal it was 59.6%. Further, the growth with TK-10 renal is 97.9%; in the test on ACHN renal, 40.6%; in the test with CAKI-1 renal, -12% (active); in the test on CCRF-CEM leukemia it was 61.4%; in the test with MOLT-4 leukemia, 56.4%.
